HCMV antiviral: blocks human cytomegalovirus replication; HFF cells, HCMV-luciferase reporter, 72 h; active compounds read low; activity change, negative = inhibition, % at 57.5 µM; 410,000 compounds, 4.5% hits; in the data active = activity change below about -60%; inconclusive = no clear call, values can overlap the other calls; inactive = above about -39%
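Compounds were evaluated in HFFs infected with an HCMV luciferase reporter virus (MOI 1 PFU/cell). Luciferase in lysates collected 72 h post infection served as the replication measure.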
Pf growth 96h: inhibits malaria parasite growth, 96 h. 320,000 compounds, 6.9% hits. P. falciparum luciferase reporter growth, 96 h. Potency, µM (doses to about 28.7 µM), actives largely listed as inhibitors
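P. falciparum expressing integrated firefly luciferase, in erythrocytes at 2% hematocrit, 0.05% parasitemia, incubated with compounds 96 h at 37 C, 5% CO2. Growth inhibition read as loss of luminescence; two-generation exposure targets delayed-death apicoplast inhibitors.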
Pf growth 48h: P. falciparum growth inhibition at 48 hours (one generation) | 310,000 compounds, 5.9% hits | P. falciparum luciferase growth in erythrocytes, 48 h | Potency, µM (doses to about 28.7 µM), hits mostly inhibitors
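A one-generation exposure of luciferase-tagged malaria parasites in RPMI 1640/Albumax erythrocyte culture, 37 C and 5% CO2. Inhibition is inferred from decreased luminescence after adding detection reagent.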
Shiga toxin inh: inhibitors of Shiga toxin in Vero cells; Vero cells, Shiga toxin protein synthesis inhibition reporter; inhibition, % at 38.7 µM; 290,000 compounds, 9.2% hits; in the data active = inhibition mostly above about 28%, no sharp cut-off; inactive = mostly below about 43%
HCV inh: blocks hepatitis C virus; 340,000 compounds, 3.4% hits; Potency, µM (series often up to 41.8 µM), most hits filed as inhibitors; Huh7.5.1 HCVcc-Cre infection, luciferase reporter, 44 h; AID 651820
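Compounds are dispensed onto cells plated 4 h earlier at 1,000 per well, with HCVcc-Cre virus (about 0.5 moi) added next. Following 44 h of culture, luminescent signal is measured for 15 sec after 15 min with substrate at room temperature.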
Cycloheximide cs: counter-screen hit for Shiga toxin inhibitors, cycloheximide; 300,000 compounds, 12% hits; max response, %; cell reporter, cycloheximide protein synthesis inhibition counterscreen; in the data active = max response mostly above about 13%, no sharp cut-off; inactive = mostly below about 14%; note: read at 38.3 µM for the half of the compounds with a filed dose
Hits are given with their value; – = inactive; ? = inconclusive; · = not tested or not shown. Rows were chosen to be rich in hits. Some 21% of all compounds tested hit in one or more screens of this group. Unless noted, calls come from the whole dose curve; as a rule, active = well fitted inhibition curve with a large enough effect; inconclusive = small, poorly fitted or top-dose-only effect, or another doubt; inactive = no such curve, though single readings can be large or run the other way.

SMILES	HCMV antiviral	Pf growth 96h	Pf growth 48h	Shiga toxin inh	HCV inh	Cycloheximide cs
CCOc1ccccc1NC(=S)NCCc1ccc(F)cc1	-64.8	–	?	–	?	–
O=C1C=CC(=O)N1c1ccccc1N1C(=O)C=CC1=O	–	·	·	·	?	·
O=S(=O)(c1ccccc1)c1nc(-c2ccco2)oc1NCCN1CCOCC1	–	–	·	–	–	–
CCC(c1nnnn1-c1ccc2c(c1)OCCO2)N1CCN(Cc2c(F)cccc2Cl)CC1 (stereo unspecified)	–	·	·	·	·	·
Cc1ccc(S(=O)(=O)CC(c2ccccc2)N2CCOCC2)cc1 (stereo unspecified)	–	9.28µM	–	–	?	–
Cc1ccc2c(c1)C(c1ccccc1)N(C(=O)c1ccc(OC(C)C)cc1)CC(=O)N2 (stereo unspecified)	–	·	·	·	·	·
O=C(NCCc1ccccc1)c1cc(-c2ccc(Cl)c(Cl)c2)on1	–	·	·	·	·	·
Cc1cccc(-n2c(N)c(-c3nc4ccccc4n3C)c3nc4ccccc4nc32)c1	–	7.4µM	10µM	–	–	–
Cn1c(=O)c2cc(S(=O)(=O)NC(C(=O)Nc3cccc(F)c3)c3ccccc3)ccc2n(C)c1=O (stereo unspecified)	–	?	·	–	–	–
Cc1ccc(N/N=C/c2ccncc2)cc1	–	?	?	87	?	42
CCC(Cc1ccccc1)NS(=O)(=O)c1ccc2c(c1)NC(=O)C(C)S2 (stereo unspecified)	-86	15µM	–	–	?	–
Cc1ccc(S(=O)(=O)c2cn(CC(=O)Nc3ccccc3C)c3cc4c(cc3c2=O)OCO4)cc1	–	·	·	·	·	·
COc1ccc(N2CCN(C(=O)COC(=O)c3oc4ccccc4c3C)CC2)cc1	–	–	–	·	?	·
O=C(O)c1cc(-c2ccccc2)nc2nc(N3CCCCC3)sc12	–	–	–	–	·	–
COc1ccc2c(c1)C1=NN(/C(C)=C/C(C)=O)C(c3ccc(F)cc3)C1CC2 (stereo unspecified)	–	–	–	94	–	31
COc1ccc(/C=C/C(=O)N2CCC(c3nc4ccccc4o3)CC2)cc1OC	–	·	·	·	·	·
CC1CCN(C(=O)C2CCN(c3ncnc4c3nc3n4CCCCC3)CC2)CC1	?	?	–	–	–	–
Cc1[nH]c2ccccc2c1C(=O)CN1CCC2(CC1)OCCO2	–	–	0.928µM	–	–	–
Cc1ccc(NC(=O)CNC(=O)Cn2c(C)cc3ccccc3c2=O)cc1F	–	·	·	·	·	·
Cc1ccc(C(=O)Nc2ccc(CC(=O)O)cc2)o1	–	·	–	–	–	–
O=C(O)[C@@H]1[C@@H]2C[C@H]3c4[nH]c5ccccc5c4CCN3C[C@@H]2CC[C@@H]1O	·	5.73µM	?	·	·	·
CC(CN1CCC(n2nccc2NC(=O)CCCc2ccccc2)CC1)c1ccccc1 (stereo unspecified)	·	11.7µM	14.7µM	–	?	–
CC(C)(C)NC(=O)Nc1ccccc1C(N)=O	–	?	–	–	–	–
O=C(NCc1ccco1)c1cc(-c2cccs2)nc2ccccc12	–	18.5µM	?	–	?	13.4
COc1ccc(Cl)cc1NC(=O)c1cc(-c2ccc(C)cc2O)n[nH]1	–	–	?	–	–	–
CNc1c([N+](=O)[O-])cnn1-c1ccc(Cl)cc1Cl	–	–	–	–	–	–
O=C(COC(=O)c1cccc(Br)c1)NCCNC(=O)COC(=O)c1cccc(Br)c1	–	0.415µM	0.465µM	–	–	–
CCCOC(=O)c1ccc(Oc2cn[nH]c2-c2ccc(OC)cc2O)cc1	–	?	10µM	–	?	–
Cc1ccc(S(=O)(=O)N2CCCCC2)cc1NC(=O)COC(=O)c1cccn1C	–	·	·	·	13µM	·
O=C(/C=C/c1ccc(Cl)cc1)OCC(=O)c1ccc[nH]1	–	–	–	·	–	·

Screening results deposited in PubChem by National Center for Advancing Translational Sciences (NCATS).
